For one sequence, binding signal results are on record in article PMC7862700, “An all-to-all approach to the identification of sequence-specific readers for epigenetic DNA modifications on cytosine”.

Holding throughout (assay): DAPPL (digital affinity profiling via proximity ligation, sequencing); 10 mM Tris-HCl pH 7.5, 50 mM NaCl, 1 mM DTT, 4% glycerol, room temperature, 30 min; GST-TFs on glutathione beads, 16-mer random dsDNA library, 0.1% formaldehyde crosslink after washing; high values mean tight binding
What all share (conditions): protein: recombinant; tags: N-terminal GST; dsDNA, one strand shown

For one assay, the target named is T1, ELK4 (Homo sapiens, UniProt P28324-2 1-405).
T1 sequence: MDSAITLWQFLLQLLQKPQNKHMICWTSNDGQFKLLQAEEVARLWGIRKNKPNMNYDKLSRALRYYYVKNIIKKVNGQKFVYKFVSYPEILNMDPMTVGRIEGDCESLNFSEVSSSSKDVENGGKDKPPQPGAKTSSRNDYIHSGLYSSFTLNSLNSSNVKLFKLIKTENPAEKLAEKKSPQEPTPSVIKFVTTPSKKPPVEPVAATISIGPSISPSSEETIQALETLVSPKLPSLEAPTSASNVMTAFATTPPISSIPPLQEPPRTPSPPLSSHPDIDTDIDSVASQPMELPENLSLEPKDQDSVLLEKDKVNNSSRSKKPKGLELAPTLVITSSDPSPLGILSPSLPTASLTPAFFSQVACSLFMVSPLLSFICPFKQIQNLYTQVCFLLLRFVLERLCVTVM
A digest of the protocol:
(§1)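 GST fusions of human transcription factors were expressed in yeast and captured with glutathione beads. Once given DNA barcodes and pooled alongside a tag-only sample, they were incubated for 30 min at room temperature with 200 nmole of a random double-stranded 16-mer DNA library in Tris/NaCl/DTT/glycerol buffer, then washed, crosslinked (0.1% formaldehyde), proximity-ligated, PCR-amplified and sequenced on an Illumina NextSeq500. The binding signal of each hexamer is its read frequency for a factor divided by its frequency for the tag-only sample.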

Another assay deals with T2, ETV2 (Homo sapiens, UniProt O00321 1-342).
T2 sequence: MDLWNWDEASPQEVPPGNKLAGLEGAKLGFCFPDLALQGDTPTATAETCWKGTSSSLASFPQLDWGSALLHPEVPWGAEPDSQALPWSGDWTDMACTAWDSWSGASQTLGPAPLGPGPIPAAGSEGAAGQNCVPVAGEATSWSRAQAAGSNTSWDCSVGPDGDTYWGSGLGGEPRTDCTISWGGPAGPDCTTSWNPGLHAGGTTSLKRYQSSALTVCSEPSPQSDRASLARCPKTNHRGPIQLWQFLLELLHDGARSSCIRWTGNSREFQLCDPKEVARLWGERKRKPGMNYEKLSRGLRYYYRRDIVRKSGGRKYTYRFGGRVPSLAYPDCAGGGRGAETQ
Put shortly:
as §1

The target in another assay is T3, ELF3 (Homo sapiens, UniProt P78545 1-371).
T3 sequence: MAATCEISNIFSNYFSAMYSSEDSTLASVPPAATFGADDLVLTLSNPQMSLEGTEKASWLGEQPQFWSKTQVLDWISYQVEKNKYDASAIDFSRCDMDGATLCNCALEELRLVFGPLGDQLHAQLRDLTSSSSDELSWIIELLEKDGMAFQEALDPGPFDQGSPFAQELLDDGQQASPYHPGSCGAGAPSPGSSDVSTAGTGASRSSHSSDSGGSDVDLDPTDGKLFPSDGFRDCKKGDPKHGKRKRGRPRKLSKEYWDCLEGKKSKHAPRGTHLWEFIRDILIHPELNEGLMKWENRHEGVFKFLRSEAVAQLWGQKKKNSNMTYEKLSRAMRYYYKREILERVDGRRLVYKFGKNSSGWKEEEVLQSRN
A digest of the protocol: as §1

The target in the next assay is ETV1 (Homo sapiens, UniProt P50549 1-477). Put shortly: as §1
ETV1, sequence (P50549 whole entry): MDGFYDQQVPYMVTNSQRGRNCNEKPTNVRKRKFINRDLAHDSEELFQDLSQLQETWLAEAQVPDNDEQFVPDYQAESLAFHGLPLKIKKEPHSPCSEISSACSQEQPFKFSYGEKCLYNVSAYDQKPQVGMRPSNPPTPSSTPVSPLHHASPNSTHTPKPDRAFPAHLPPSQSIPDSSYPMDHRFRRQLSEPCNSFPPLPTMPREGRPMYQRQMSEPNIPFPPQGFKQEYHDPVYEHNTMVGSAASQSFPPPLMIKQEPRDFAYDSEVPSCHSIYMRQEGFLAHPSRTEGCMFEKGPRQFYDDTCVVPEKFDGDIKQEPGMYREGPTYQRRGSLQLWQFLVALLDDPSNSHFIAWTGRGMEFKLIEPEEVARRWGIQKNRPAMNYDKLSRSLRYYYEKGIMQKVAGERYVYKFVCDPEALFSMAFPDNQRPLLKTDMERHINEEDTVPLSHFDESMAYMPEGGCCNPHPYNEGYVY
For the next assay, the target named is T4, ERF (Homo sapiens, UniProt P50548 1-548).
T4 sequence: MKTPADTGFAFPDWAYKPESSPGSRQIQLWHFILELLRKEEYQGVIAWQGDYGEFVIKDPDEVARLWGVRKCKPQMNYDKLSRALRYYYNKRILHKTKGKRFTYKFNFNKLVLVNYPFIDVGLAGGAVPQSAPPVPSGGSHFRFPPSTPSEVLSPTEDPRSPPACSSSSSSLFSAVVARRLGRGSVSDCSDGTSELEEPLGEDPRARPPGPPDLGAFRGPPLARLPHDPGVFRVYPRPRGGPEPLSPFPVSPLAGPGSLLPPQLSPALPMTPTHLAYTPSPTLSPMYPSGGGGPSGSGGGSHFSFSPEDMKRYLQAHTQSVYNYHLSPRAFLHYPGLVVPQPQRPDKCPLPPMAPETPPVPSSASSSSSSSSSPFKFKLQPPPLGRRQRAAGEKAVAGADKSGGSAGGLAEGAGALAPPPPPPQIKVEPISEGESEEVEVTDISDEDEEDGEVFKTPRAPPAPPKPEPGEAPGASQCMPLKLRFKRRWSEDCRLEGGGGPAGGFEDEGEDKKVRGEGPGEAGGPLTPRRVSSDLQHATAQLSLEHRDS
Put shortly:
as §1

For the next assay, the target named is T5, ETV3L (Homo sapiens, UniProt Q6ZN32 1-361).
T5 sequence: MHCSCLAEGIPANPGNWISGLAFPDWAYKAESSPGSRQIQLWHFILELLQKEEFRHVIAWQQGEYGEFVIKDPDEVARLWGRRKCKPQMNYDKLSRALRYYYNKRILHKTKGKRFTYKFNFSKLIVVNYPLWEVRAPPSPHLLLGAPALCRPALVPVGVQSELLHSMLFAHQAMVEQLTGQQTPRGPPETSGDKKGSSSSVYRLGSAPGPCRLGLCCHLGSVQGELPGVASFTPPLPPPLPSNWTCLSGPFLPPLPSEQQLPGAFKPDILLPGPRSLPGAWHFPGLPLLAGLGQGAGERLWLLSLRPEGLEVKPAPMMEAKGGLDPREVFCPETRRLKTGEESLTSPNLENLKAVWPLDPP
A digest of the protocol:
as §1

For a further assay, the target named is T6, ETS2 (Homo sapiens, UniProt P15036 1-469).
T6 sequence: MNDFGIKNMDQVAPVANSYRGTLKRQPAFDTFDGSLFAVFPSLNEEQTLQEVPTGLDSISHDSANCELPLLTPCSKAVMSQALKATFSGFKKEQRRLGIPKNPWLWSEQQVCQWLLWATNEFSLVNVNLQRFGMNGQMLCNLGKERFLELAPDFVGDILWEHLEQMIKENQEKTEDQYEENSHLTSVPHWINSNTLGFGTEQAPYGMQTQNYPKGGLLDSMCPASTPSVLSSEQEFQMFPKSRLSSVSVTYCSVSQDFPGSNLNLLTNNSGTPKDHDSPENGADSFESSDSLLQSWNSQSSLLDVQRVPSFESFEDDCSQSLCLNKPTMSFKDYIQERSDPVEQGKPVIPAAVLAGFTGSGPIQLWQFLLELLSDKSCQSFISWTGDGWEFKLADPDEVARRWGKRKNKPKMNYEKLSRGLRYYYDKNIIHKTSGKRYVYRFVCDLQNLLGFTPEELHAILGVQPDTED
A digest of the protocol:
as §1

For another assay, the target named is T7, ETV7 (Homo sapiens, UniProt Q9Y603 1-341).
T7 sequence: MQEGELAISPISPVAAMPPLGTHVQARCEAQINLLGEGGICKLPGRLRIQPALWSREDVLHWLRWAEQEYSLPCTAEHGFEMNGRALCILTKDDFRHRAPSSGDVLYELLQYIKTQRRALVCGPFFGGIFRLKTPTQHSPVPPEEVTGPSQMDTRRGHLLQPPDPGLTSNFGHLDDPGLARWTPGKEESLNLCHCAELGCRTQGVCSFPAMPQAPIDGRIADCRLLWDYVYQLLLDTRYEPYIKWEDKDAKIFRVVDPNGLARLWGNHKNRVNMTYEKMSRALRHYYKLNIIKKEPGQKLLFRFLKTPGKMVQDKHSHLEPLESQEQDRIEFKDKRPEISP
A digest of the protocol: as §1

The target of another assay is T8, ETV3 (Homo sapiens, UniProt P41162-2 1-143).
T8 sequence: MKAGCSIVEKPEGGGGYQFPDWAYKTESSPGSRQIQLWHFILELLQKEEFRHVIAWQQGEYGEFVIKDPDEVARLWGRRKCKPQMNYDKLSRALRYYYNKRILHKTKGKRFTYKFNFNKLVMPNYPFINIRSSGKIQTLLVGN
A digest of the protocol: as §1

For a further assay, the target named is ETV6 (Homo sapiens, UniProt P41212 1-452). Put shortly:
as §1

ETV6, sequence (P41212 whole entry): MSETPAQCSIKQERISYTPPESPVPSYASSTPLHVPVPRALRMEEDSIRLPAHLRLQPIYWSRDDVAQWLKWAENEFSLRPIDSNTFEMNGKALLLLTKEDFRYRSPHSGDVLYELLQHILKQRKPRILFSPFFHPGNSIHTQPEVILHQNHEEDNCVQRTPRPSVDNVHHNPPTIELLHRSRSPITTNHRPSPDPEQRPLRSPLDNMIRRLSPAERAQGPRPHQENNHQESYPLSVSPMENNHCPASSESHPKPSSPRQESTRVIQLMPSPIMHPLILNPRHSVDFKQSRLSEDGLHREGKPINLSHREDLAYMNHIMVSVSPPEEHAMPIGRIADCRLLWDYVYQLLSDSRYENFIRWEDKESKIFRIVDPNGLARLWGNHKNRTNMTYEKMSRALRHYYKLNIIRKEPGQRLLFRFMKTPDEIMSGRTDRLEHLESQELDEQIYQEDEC

In the case of CATCAT, the binding signal in the assay with ELK4 was 1.11 fold enrichment (6-mer frequency, TF over GST control); with ETV2, 1.22 fold enrichment (6-mer frequency, TF over GST control); with ELF3, 1.1 fold enrichment (6-mer frequency, TF over GST control); in the assay with ETV1 it was 1.07 fold enrichment (6-mer frequency, TF over GST control); with ERF, 1.1 fold enrichment (6-mer frequency, TF over GST control); in the assay with ETV3L, 1.07 fold enrichment (6-mer frequency, TF over GST control). Moreover, the binding signal with ETS2 was 1.08 fold enrichment (6-mer frequency, TF over GST control); with ETV7 it was 1.05 fold enrichment (6-mer frequency, TF over GST control); with ETV3 it was 1.08 fold enrichment (6-mer frequency, TF over GST control); with ETV6, 1.05 fold enrichment (6-mer frequency, TF over GST control).
